Source: PubChem BioAssay AID2410 (Southern Research Specialized Biocontainment Screening …, 2010)
About 2,100 (84%) of roughly 2,500 compounds were called active.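 Rule for the calls: active = toxic compounds, whose cell viability fell below 70% of untreated control cells; inactive = the rest.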 The set was probably picked from earlier hits. A selection follows. Measured potencies and affinities stand elsewhere.

assay: HEp-2 cell cytotoxicity, dose response, cytotoxicity control for RSV inhibitor project, HTS (AID 2410); conditions: HEp-2 viability, luminescence, cytotoxicity counter-screen; series mostly up to 50 µM;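 note: cells exposed to compound for six days before readout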

| SMILES | outcome |
| --- | --- |
| CCOC(=O)c1cc(CC)sc1NC(=O)c1ccc2c(c1)OCCO2 | inactive |
| CCC(CC)NC(=O)COC(=O)c1ccc(NS(=O)(=O)c2ccc3c(c2)OCCO3)cc1 | inactive |
| Cc1cccc(Nc2nc(OCC#N)nc(N(C)C)n2)c1 | inactive |
| Cc1ccc(S(=O)(=O)N2CCN(CCO)CC2)cc1-c1nnc2c3ccccc3c(C)nn12 | inactive |
| Cc1ccnc(NS(=O)(=O)c2ccc(NC(=O)Cc3ccccc3)cc2)n1 | inactive |
| Cc1ccc(C2=NN(C(=O)COc3ncnc4ccccc34)C(c3ccco3)C2)cc1 (stereo not drawn) | inactive |
| O=C1CN2C(=Nc3ccc(Cl)cc3C2c2ccccc2)CN1 (stereo not drawn) | inactive |
| O=C1CC(Sc2nnc(-c3ccccc3)o2)C(=O)N1c1ccccc1 (stereo not drawn) | inactive |
| CN(CCO)c1nc(N)c2c(N)nc3c(c2c1C#N)CC(=O)N3Cc1cccs1 | inactive |
| Clc1cccc(Nc2ncnc3c2cnn3-c2ccccc2)c1 | inactive |
| CCOc1ccc2nc(NC(=O)Cc3cccs3)sc2c1 | inactive |
| Cc1ccc2nc(NC(=O)CCn3c(=O)sc4ccccc43)sc2c1 | inactive |
| COc1cc(NC2c3ncccc3C(=O)N2Cc2ccco2)cc(OC)c1OC (stereo not drawn) | inactive |
| Cc1ccc(-n2nc3c(=O)n(CCCC(=O)NCC(C)c4ccccc4)nc(C)c3c2C)cc1 (stereo not drawn) | inactive |
| CC(C(=O)N=Nc1c(O)[nH]c2ccccc12)n1cnc2ccccc2c1=O (stereo not drawn) | inactive |
| CCOC(=O)Cc1nnc(Nc2ccc(C)cc2)c2ccccc12 | inactive |
| COC(=O)c1c(NC(NC(=O)C(C)(C)C)C(Cl)(Cl)Cl)sc2c1CCC2 (stereo not drawn) | inactive |
| Cc1ccc(OCc2ccc(Br)cc2)c([N+](=O)[O-])n1 | inactive |
| COc1ccc(CNC(=O)CCCn2nc(C)c3c(C)n(-c4ccc(C)cc4)nc3c2=O)cc1 | inactive |
| O=C(CSc1nc2nc3c(cc2c(=O)n1-c1ccccc1)CCCC3)Nc1cccc2ccccc12 | inactive |
| Nc1c2c(nc3sc4c(c13)CCCC4)-c1ccccc1CC2 | inactive |
| Cc1noc(C)c1C(=O)OC(C)C(=O)Nc1ccc(S(=O)(=O)NC(C)C)cc1 (stereo not drawn) | inactive |
| CCCCc1cc(=O)oc2c3c(cc(OCC(=O)N4CCC[C@H]4C(=O)O)c12)OC(C)(C)CC3 | inactive |

| SMILES | outcome |
| --- | --- |
| Cc1cc(C)c2c(n1)sc1c(N3CCCCC3)ncnc12 | inactive |
| COc1ccc(Cl)cc1NS(=O)(=O)c1c(C)[nH]c(C)c1C(=O)N1CCCCC1 | inactive |
| COc1ccc(N(CC(=O)NC2CCCC2)C(=O)c2ccc(C)s2)c(OC)c1 | inactive |
| CCCc1c(C(=O)Nc2ccc(C(F)(F)F)cc2)cnn1-c1ccccc1 | inactive |
| Cc1cc(C)c(C)c(C(=O)CSc2nnc(-c3ccc4[nH]c(C)c(C)c4c3)o2)c1C | inactive |
| Cc1c(NC(=O)CN2C(=O)c3ccccc3C2=O)c(=O)n(-c2ccccc2)n1C | inactive |
| C/C(N)=C(/C#N)C(=O)COC(=O)CNS(=O)(=O)c1ccc2ccccc2c1 | inactive |
| COc1ccc(S(=O)(=O)NCc2ccco2)cc1-c1nnc2c3ccccc3c(C)nn12 | inactive |
| O=c1cc(-c2ccc(O)c(O)c2)oc2c(C3O[C@H](CO)[C@@H](O)[C@H](O)[C@H]3O)c(O)cc(O)c12 (stereo partly drawn) | inactive |
| COc1ccc(OC)c(-c2nc3c(C)n[nH]c(=O)c3[nH]2)c1 | inactive |
| COc1ccc(C(C)=O)cc1COc1ncnc2ccccc12 | inactive |
| COc1ccc2c(CC(=O)Nc3ccc(OC)c(NS(=O)(=O)c4ccc(F)cc4)c3)coc2c1 | inactive |
| Cc1ccc(-c2n[nH]c(=S)n2/N=C/c2ccncc2)cc1 | inactive |
| COCCNC(=O)c1cc2c(s1)-c1ccc(Cl)cc1SC2 | inactive |
| Cc1cc2cc(C)c(NCCNC(=O)c3ccccc3F)nc2cc1C | inactive |
| Clc1ccc(Nc2ccc3ccccc3n2)cc1 | inactive |
| O=C(NC1=NCCS1)c1ccc(-c2ccc(Cl)cc2)o1 | inactive |
| CCOC(=O)N1CCN(C(=O)CSc2nnc(-c3ccc(C)c(C)c3)o2)CC1 | inactive |
| O/N=C/c1ccccc1OCc1ccc(Cl)cc1 | inactive |
| O=C(O)c1nn(CCOc2c(Cl)cccc2Cl)c(=O)c2ccccc12 | inactive |
| O=C(Nc1ccc(Cl)cc1Cl)C1=Cc2ccccc2OC1 | inactive |
| COc1ccc(C(=O)Nc2cccc3c2CCCC3)c(OC)c1 | inactive |
| O=C(O)c1ccc(N/N=C/c2cc(Br)cs2)cc1 | inactive |

| SMILES | outcome |
| --- | --- |
| CCOc1cccc(C(=O)Nc2ccc(NC(=O)c3ccccc3)c(C)c2)c1 | inactive |
| CCOc1ccc(NC(=O)c2csc3c2CCCC3)cc1 | inactive |
| COc1ccc(CCNC(=O)c2ccc(N(C)S(=O)(=O)c3ccc(C)cc3)cc2)cc1 | inactive |
| COc1ccc2[nH]cc(C(=O)CN3CCN(C4CCCCC4)CC3)c2c1 | inactive |
| CC1(C)Cc2cccc(C(=O)Nc3ccc(F)cc3F)c2O1 | inactive |
| O=C1c2ccccc2C(=O)N1CC1c2ccccc2CCN1C(=O)C1CCCCC1 (stereo not drawn) | inactive |
| O=c1c2ccccc2nc(/C=C/c2ccc(Br)cc2)n1CCCO | inactive |
| CC(=O)N1CCN(C2=NC(=O)/C(=C/c3ccc(OS(=O)(=O)c4ccccc4)cc3)S2)CC1 | inactive |
| CCn1nc(NC(=O)c2ccccc2)c2cc3cccc(C)c3nc21 | inactive |
| Cc1csc2c(=O)sc(NC(=O)c3ccc(F)cc3)nc12 | inactive |
| N#Cc1c(-c2c(Cl)cccc2Cl)noc1/C=C/Nc1ccc(C(=O)O)cc1 | inactive |
| Cc1[nH]c2ccccc2c1/C=N/Nc1ccc([N+](=O)[O-])cc1 | inactive |
| Cc1ccc(-c2nc(-c3cccnc3)no2)c(C)c1 | inactive |
| COc1ccc2nc(/C=N/NC(=O)[C@H](C)NC(=O)OC(C)(C)C)ccc2c1 | inactive |
| CC(=O)Nc1cccc(-c2csc(Nc3cccc(C)n3)n2)c1 | inactive |
| CCOC(=O)c1cccc(NC(=O)Nc2cc(OC)ccc2OC)c1 | inactive |
| N=C1SCC(=O)N1c1nc(-c2ccccc2)cs1 | inactive |
| CS(=O)(=O)c1ccccc1C(=O)Nc1ccc(-c2nc3ccccc3o2)cc1 | inactive |
| CSc1nnc(-c2ccc(Cl)cc2Cl)o1 | inactive |
| CCOc1ccc2nc3c(cc2c1)CN(CCCO)C(=NCCOC)S3 | inactive |
| O=[N+]([O-])c1ccc2c(c1)nnn2-c1ccccc1 | inactive |
| CCN(CC)c1nc(Nc2ccc(Cl)cc2)nc(OCC#N)n1 | inactive |
